From PubChem BioAssay (NCATS)
Records with an inconclusive call do not appear. Activity calls are given as the source filed them. Calls follow the shape of the dose curve; as a rule, active = well fitted inhibition curve with a large enough effect; inconclusive = small, poorly fitted or top-dose-only effect; inactive = no such curve, though single readings can be large or run the other way.

Target: Cytochrome P450 2D6 (Homo sapiens) (UniProt P10635)
Experiment: qHTS Assay for Inhibitors and Substrates of Cytochrome P450 2D6 (AID 891)
Conditions: recombinant CYP2D6, luciferin-ME EGE luminescence; series mostly up to 57.1 µM
Outline: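 Luminescent read-out of luciferin formed by 5 nM human CYP2D6 demethylating 30 uM Luciferin-ME EGE (Km level) over 60 min at room temperature after NADPH regeneration addition. Data normalized to full inhibition by 1.43 uM quinidine.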
Also: nearly all actives have a fitted effect of over 60% in size.
Potency is read from the fitted curve at half-maximal effect.

Sequence of Cytochrome P450 2D6 (Homo sapiens) (P10635 whole entry, looked up): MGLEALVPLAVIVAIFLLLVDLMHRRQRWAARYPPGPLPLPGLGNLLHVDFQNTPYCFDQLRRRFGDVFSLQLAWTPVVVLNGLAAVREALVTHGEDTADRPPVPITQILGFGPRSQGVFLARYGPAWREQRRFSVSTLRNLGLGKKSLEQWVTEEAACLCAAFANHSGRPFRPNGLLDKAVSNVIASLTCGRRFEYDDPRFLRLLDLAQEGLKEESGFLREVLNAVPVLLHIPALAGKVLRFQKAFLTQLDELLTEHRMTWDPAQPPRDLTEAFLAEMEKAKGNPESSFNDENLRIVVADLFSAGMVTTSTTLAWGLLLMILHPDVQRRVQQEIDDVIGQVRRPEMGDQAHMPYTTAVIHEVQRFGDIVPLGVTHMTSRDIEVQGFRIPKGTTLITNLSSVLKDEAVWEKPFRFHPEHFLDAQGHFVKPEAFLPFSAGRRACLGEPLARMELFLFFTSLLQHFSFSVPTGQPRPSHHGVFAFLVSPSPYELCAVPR

Structure (SMILES)	Potency
CCCC[C@H]1C[C@@H]1[C@@H]1N(P(=O)(c2ccccc2)c2ccccc2)[C@](CO)(c2ccccc2)CC12CC2	2510 nM (active)
COc1ccc2nc3c(cc2c1)Cc1ccccc1-3	6310 nM (active)
c1ccc2c(c1)Cc1cc3cc4c(cc3nc1-2)OCO4	1260 nM (active)
COc1ccc2nc3c(c([Si](C)(C)C(C)(C)C)c2c1)Cn1c-3cccc1=O	2000 nM (active)
CCC/C=C(\CCC)C(NS(=O)(=O)CC12CCC(CC1=O)C2(C)C)c1ccc(C(=O)OC)cc1 (stereo unspecified)	5010 nM (active)
c1ccc2c(c1)Cc1cc3ccccc3nc1-2	12600 nM (active)

Target: Cytochrome P450 2C19 (Homo sapiens) (UniProt P33261)
Experiment: qHTS Assay for Inhibitors and Substrates of Cytochrome P450 2C19 (AID 899)
Conditions: recombinant CYP2C19, luciferin-H EGE luminescence; series mostly up to 57.1 µM
Outline: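 Reactions contain 5nM enzyme, 10uM Luciferin-H EGE (KM) and 50mM KPO4; compound preincubates 10 min at 37C, NADPH regeneration starts turnover for 60 min. Luminescence after detection reagent gives activity.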

Sequence of Cytochrome P450 2C19 (Homo sapiens) (P33261 whole entry, looked up): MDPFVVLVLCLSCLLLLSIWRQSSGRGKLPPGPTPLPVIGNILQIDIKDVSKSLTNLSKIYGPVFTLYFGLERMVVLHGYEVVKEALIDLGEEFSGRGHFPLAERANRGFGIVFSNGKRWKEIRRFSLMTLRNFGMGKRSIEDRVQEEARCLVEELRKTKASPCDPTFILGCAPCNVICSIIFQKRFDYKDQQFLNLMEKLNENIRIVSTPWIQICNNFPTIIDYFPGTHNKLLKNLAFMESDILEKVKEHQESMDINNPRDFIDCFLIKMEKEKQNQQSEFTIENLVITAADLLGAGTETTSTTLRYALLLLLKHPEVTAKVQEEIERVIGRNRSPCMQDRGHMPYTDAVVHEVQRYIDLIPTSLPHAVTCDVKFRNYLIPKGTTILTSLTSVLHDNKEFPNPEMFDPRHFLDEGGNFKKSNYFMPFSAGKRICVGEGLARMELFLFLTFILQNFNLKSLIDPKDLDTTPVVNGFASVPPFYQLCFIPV

Structure (SMILES)	Potency
CCCC[C@@H]1C[C@H]1C(NC(=O)c1cccs1)c1ccccc1C(F)(F)F (stereo partly specified)	631 nM (active)
CCCC/C=C/C(NC(=O)c1cccs1)c1ccccc1 (stereo unspecified)	1580 nM (active)
CCCC[C@@H]1C[C@H]1C(NC(=O)c1ccccc1)c1ccc(Cl)cc1 (stereo partly specified)	631 nM (active)
CCCC[C@@H]1C[C@H]1C(NC(=O)c1ccccc1)c1ccccc1 (stereo partly specified)	398 nM (active)
S=C(Nc1ccccc1)Nc1ccccc1C#Cc1ccccc1	3160 nM (active)
COc1ccc2nc3c(cc2c1)Cc1ccccc1-3	2510 nM (active)
CCC[C@@H]1C[C@@]1(CCC)C(NS(=O)(=O)c1cccc2cccnc12)c1ccc(Cl)cc1 (stereo partly specified)	3160 nM (active)
CCCC[C@@H]1C[C@H]1C(NC(=O)c1ccccc1)c1ccccc1C(F)(F)F (stereo partly specified)	501 nM (active)
c1ccc2c(c1)Cc1cc3cc4c(cc3nc1-2)OCO4	1260 nM (active)
CCC/C=C(\CCC)C(NS(=O)(=O)c1cccc2cccnc12)c1ccc(C(=O)OC)cc1 (stereo unspecified)	3160 nM (active)
COc1ccc2nc3c(c([Si](C)(C)C(C)(C)C)c2c1)Cn1c-3cccc1=O	2000 nM (active)
COC(=O)[C@@]1(Cc2ccc(F)cc2)[C@H]2c3cc(C(=O)N4CCCC4)n(CCc4ccc(OC)c(Br)c4)c3C[C@H]2CN1C(=O)c1ccccc1	5010 nM (active)
COC(=O)[C@@]1(Cc2ccccc2)[C@H]2c3cc(C(=O)N4CCCC4)n(Cc4ccc(O)c(OC)c4)c3C[C@H]2CN1C(=O)c1ccccc1	501 nM (active)
C=C1C(=O)C=C2CN(C(=O)c3ccccc3)[C@@](Cc3ccc(F)cc3)(C(=O)OC)[C@@H]12	5010 nM (active)
COC(=O)[C@@H]1C[C@H]1[C@@H](NC(=O)c1ccccc1)c1ccccc1	1260 nM (active)
O=C(Cc1ccccc1I)Nc1ccccc1	6310 nM (active)
c1ccc2c(c1)Cc1cc3ccccc3nc1-2	5010 nM (active)
CCC/C=C(\CCC)C(NC(=O)c1cccs1)c1ccc(C(F)(F)F)cc1 (stereo unspecified)	316 nM (active)
CCCC[C@@H]1C[C@H]1C(NC(=O)Cc1ccccc1)c1ccc(Cl)cc1 (stereo partly specified)	50.1 nM (active)
CCCC[C@@H]1C[C@H]1C(NC(=O)c1cccs1)c1ccc(C(F)(F)F)cc1 (stereo partly specified)	inactive
